The supplement of paper PMC12494721
Where a name gives a salt, the structure may show the parent alone.

How the values were obtained:
Settings in all cases: incubation time: 27 h, anaerobic, 37 °C;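 for the amine columns active = adjusted P below 0.05 in both replicates with a change the same way and a mean fold change under 0.8 or over 1.25; inactive = the rest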
[1] = test system: Clostridium sporogenes DSM 1664; assay: growth (OD595) fold change vs plate DMSO controls (fold change (ratio)); higher = more growth
Method in brief: (§1)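 Shaken 96-well cultures in mGAM, grown anaerobically for 27 h at 37 °C, were read at 595 nm. OD came from blank-subtracted readings, corrected for background with 20 µM compound solutions in water and scaled by a calibration factor of 5. Growth is the fold change versus the plate's median DMSO control. Values average 2 biological replicates, and any fold change above 1.5 is NA.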

[2] = test system: Escherichia coli IAI1; assay: as above
Method in brief: as §1

[3] = test system: Klebsiella aerogenes DSM 30053; assay: as above
Method in brief: as §1

[4] = test system: Ruminococcus gnavus DSM 108212; assay: as above
Method in brief: as §1

[5] = test system: Klebsiella aerogenes DSM 30053; assay: fold change of Histamine concentration vs plate DMSO controls (fold change (ratio)); higher = more amine produced, active = hit call of the paper (significant change in both replicates, either direction)
Method in brief: (§2)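 Amines were quantified by LC–triple-quadrupole MS in dynamic MRM mode against external calibration curves, with drift correction within each batch. The samples were whole anaerobic mGAM cultures of four gut bacterial strains, grown for 27 h at 37 °C in 80 µL wells and extracted with cold acetonitrile/methanol with 0.1% formic acid, then centrifuged. Values are reported as fold change over DMSO controls on the same plate. The mean of 2 biological replicates is given.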

[6] = test system: Clostridium sporogenes DSM 1664; assay: fold change of Tryptamine concentration vs plate DMSO controls (fold change (ratio)); higher = more amine produced, active = hit call of the paper (significant change in both replicates, either direction)
Method in brief: as §2

[7] = test system: Ruminococcus gnavus DSM 108212; assay: as above
Method in brief: as §2

[8] = test system: Escherichia coli IAI1; assay: fold change of Putrescine concentration vs plate DMSO controls (fold change (ratio)); higher = more amine produced, active = hit call of the paper (significant change in both replicates, either direction)
Method in brief: as §2

[9] = test system: Klebsiella aerogenes DSM 30053; assay: as above
Method in brief: as §2

[10] = test system: Escherichia coli IAI1; assay: fold change of Cadaverine concentration vs plate DMSO controls (fold change (ratio)); higher = more amine produced, active = hit call of the paper (significant change in both replicates, either direction)
Method in brief: as §2

[11] = test system: Klebsiella aerogenes DSM 30053; assay: as above
Method in brief: as §2

[12] = test system: Ruminococcus gnavus DSM 108212; assay: fold change of 2-Phenylethylamine concentration vs plate DMSO controls (fold change (ratio)); higher = more amine produced, active = hit call of the paper (significant change in both replicates, either direction)
Method in brief: as §2

| SMILES | growth [1] | growth [2] | growth [3] | growth [4] | fold change of Histamine concentration [5] | fold change of Tryptamine concentration [6] | fold change of Tryptamine concentration [7] | fold change of Putrescine concentration [8] | fold change of Putrescine concentration [9] | fold change of Cadaverine concentration [10] | fold change of Cadaverine concentration [11] | fold change of 2-Phenylethylamine concentration [12] |
| --- | --- | --- | --- | --- | --- | --- | --- | --- | --- | --- | --- | --- |
| CN(C)CCCN1c2ccccc2CCc2ccc(Cl)cc21 [Clomipramine hydrochloride] (20 µM) | 1.07 | 0.978 | 0.972 | 0.705 | 1.04 (inactive) | 1.04 (inactive) | 0.823 (inactive) | 0.997 (inactive) | 1.03 (inactive) | 1.06 (inactive) | 0.985 (inactive) | 0.82 (inactive) |
| CC(C)(Oc1ccc(C2CC2(Cl)Cl)cc1)C(=O)O (configuration not stated) [Ciprofibrate] (20 µM) | 0.861 | 0.88 | 0.891 | 0.992 | 1.01 (inactive) | 1.04 (inactive) | 0.951 (inactive) | 1.01 (inactive) | 1 (inactive) | 1.03 (inactive) | 0.992 (inactive) | 0.949 (inactive) |
| O=C(N[C@H](CO)[C@H](O)c1ccc([N+](=O)[O-])cc1)C(Cl)Cl [Chloramphenicol] (20 µM) | 1.25 | 0.0503 | 0.0799 | 1.08 | 0.0535 (active) | 0.64 (inactive) | 0.168 (active) | 0.245 (active) | 0.512 (active) | 0.0844 (active) | 0.383 (active) | 0.182 (active) |
| O=C(O)c1cn(-c2ccc(F)cc2)c2cc(N3CCNCC3)c(F)cc2c1=O [Sarafloxacin] (20 µM) | 0.012 | 0.0263 | 0.182 | 0.896 | 0.129 (active) | 0.0563 (active) | 0.8 (inactive) | 0.832 (inactive) | 0.651 (active) | 0.244 (active) | 0.969 (inactive) | 0.894 (inactive) |
| CCCCC(CC)CNC(=N)NC(=N)NCCCCCCNC(=N)NC(=N)NCC(CC)CCCC (configuration not stated) [Alexidine dihydrochloride] (20 µM) | 0.294 | 0.938 | 0.967 | 0.624 | 1.11 (inactive) | 0.172 (active) | 0.0418 (active) | 1.08 (inactive) | 1.02 (inactive) | 1.12 (inactive) | 0.999 (inactive) | 0.0355 (active) |
| Cc1cccn2c(=O)c(-c3nnn[nH]3)cnc12 [Pemirolast potassium] (20 µM) | 0.934 | 0.984 | 0.975 | 0.807 | 1.03 (inactive) | 1.02 (inactive) | 1.01 (inactive) | 0.994 (inactive) | 1.01 (inactive) | 0.992 (inactive) | 1 (inactive) | 1.04 (inactive) |
| Cc1nc2n(c(=O)c1CCN1CCC(c3noc4cc(F)ccc34)CC1)CCCC2O (configuration not stated) [Paliperidone] (20 µM) | 0.897 | 1.01 | 0.982 | 1 | 1.05 (inactive) | 0.998 (inactive) | 0.966 (inactive) | 1.06 (inactive) | 1.02 (inactive) | 0.993 (inactive) | 0.986 (inactive) | 0.983 (inactive) |
| CCCNC(C)C(=O)Nc1c(C)csc1C(=O)OC (configuration not stated) [Articaine hydrochloride] (20 µM) | 0.923 | 1.08 | 1.03 | 1.12 | 0.917 (inactive) | 1.06 (inactive) | 1.06 (inactive) | 0.985 (inactive) | 0.992 (inactive) | 0.966 (inactive) | 1.01 (inactive) | 1.09 (inactive) |
| O=C1CCC(N2C(=O)c3ccccc3C2=O)C(=O)N1 (configuration not stated) [Thalidomide] (20 µM) | 1.13 | 0.98 | 1.04 | 1.15 | 1 (inactive) | 1 (inactive) | 0.971 (inactive) | 0.97 (inactive) | 1.02 (inactive) | 1.02 (inactive) | 1 (inactive) | 0.981 (inactive) |
| COc1ccc(-c2ccc3cc(C(=O)O)ccc3c2)cc1C12CC3CC(CC(C3)C1)C2 [Adapalene] (20 µM) | 0.829 | 1 | 1.04 | 1.18 | 1.02 (inactive) | 0.96 (inactive) | 1.04 (inactive) | 1.02 (inactive) | 1 (inactive) | 1.02 (inactive) | 0.994 (inactive) | 1.06 (inactive) |
| CC(C)(C(=O)O)c1ccc(C(O)CCCN2CCC(C(O)(c3ccccc3)c3ccccc3)CC2)cc1 (configuration not stated) [Fexofenadine hydrochloride] (20 µM) | 1.1 | 1.02 | 1.09 | 1.19 | 0.876 (inactive) | 1.04 (inactive) | 0.978 (inactive) | 0.971 (inactive) | 0.999 (inactive) | 1.02 (inactive) | 1.01 (inactive) | 0.993 (inactive) |
| C[C@]12C=CC(=O)C=C1CC[C@@H]1[C@@H]2C(=O)C[C@@]2(C)[C@H]1CC[C@]2(O)C(=O)CO [Prednisone] (20 µM) | 1.04 | 1.05 | 1.08 | 1.1 | 0.861 (inactive) | 1.04 (inactive) | 1.04 (inactive) | 1.07 (inactive) | 0.941 (inactive) | 1.08 (inactive) | 1.02 (inactive) | 1.02 (inactive) |
| CC1CC(OC(=O)c2ccccc2O)CC(C)(C)C1 (configuration not stated) [Homosalate] (20 µM) | 1.2 | 0.987 | 0.984 | 1.1 | 1.04 (inactive) | 0.994 (inactive) | 0.952 (inactive) | 1.23 (inactive) | 1 (inactive) | 1 (inactive) | 0.986 (inactive) | 0.922 (inactive) |
| Cc1ccc(Cl)c(Nc2ccccc2C(=O)O)c1Cl [Meclofenamic acid sodium salt monohydrate] (20 µM) | 1.01 | 0.972 | 1.16 | 1.12 | 0.916 (inactive) | 0.879 (inactive) | 0.959 (inactive) | 0.999 (inactive) | 0.977 (inactive) | 1.03 (inactive) | 1.03 (inactive) | 0.911 (inactive) |
| Cc1ccc2c([nH]c(=O)c3c(=O)cc(C(=O)OCCC(C)C)oc32)c1C [Repirinast] (20 µM) | 1.15 | 1.03 | 0.997 | 1.08 | 1.03 (inactive) | 1.08 (inactive) | 0.977 (inactive) | 1.01 (inactive) | 1 (inactive) | 1.03 (inactive) | 0.998 (inactive) | 0.964 (inactive) |
| Nc1cccc2c1C(=O)N(C1CCC(=O)NC1=O)C2=O (configuration not stated) [Pomalidomide] (20 µM) | 1.09 | 1.02 | 1.02 | 1.04 | 1.13 (inactive) | 1.12 (inactive) | 1.03 (inactive) | 0.938 (inactive) | 1.04 (inactive) | 0.954 (inactive) | 1.03 (inactive) | 1.07 (inactive) |
| COc1cccc2c1C(=O)c1c(O)c3c(c(O)c1C2=O)C[C@@](O)(C(C)=O)C[C@@H]3O[C@H]1C[C@H](N)[C@H](O)[C@H](C)O1 [Daunorubicin hydrochloride] (20 µM) | 0.967 | 0.972 | 0.997 | 1.13 | 1.01 (inactive) | 0.941 (inactive) | 0.986 (inactive) | 0.988 (inactive) | 1.02 (inactive) | 1.09 (inactive) | 1.04 (inactive) | 0.967 (inactive) |
| CC1(C)[C@@H](O[C@H]2O[C@H](C(=O)O)[C@@H](O)[C@H](O)[C@H]2O[C@@H]2O[C@H](C(=O)O)[C@@H](O)[C@H](O)[C@H]2O)CC[C@]2(C)[C@H]3C(=O)C=C4[C@@H]5C[C@@](C)(C(=O)O)CC[C@]5(C)CC[C@@]4(C)[C@]3(C)CC[C@@H]12 [Glycyrrhizic acid] (50 µM) | 0.971 | 0.995 | 1.07 | 1.07 | 0.865 (inactive) | 0.966 (inactive) | 1.05 (inactive) | 1.02 (inactive) | 0.992 (inactive) | 1.05 (inactive) | 1.03 (inactive) | 1.1 (inactive) |
| COC(=O)C1=C(C)NC(C)=C(C(=O)OCCN2CCN(C(c3ccccc3)c3ccccc3)CC2)C1c1cccc([N+](=O)[O-])c1 (configuration not stated) [Manidipine Dihydrochloride] (20 µM) | 0.816 | 1.01 | 1 | 0.934 | 1 (inactive) | 0.799 (inactive) | 0.848 (inactive) | 0.983 (inactive) | 1 (inactive) | 1.01 (inactive) | 0.997 (inactive) | 0.9 (inactive) |
| c1ccc(C2CN3CCSC3=N2)cc1 (configuration not stated) [Tetramisole hydrochloride] (20 µM) | 0.855 | 0.574 | 1.07 | 0.976 | 1.04 (inactive) | 0.939 (inactive) | 1.01 (inactive) | 1.33 (inactive) | 1.03 (inactive) | 2 (active) | 0.992 (inactive) | 1.03 (inactive) |
| COc1c(O[C@@H]2O[C@H](CO)[C@@H](O)[C@H](O)[C@H]2O)cc2c(c1OC)-c1ccc(SC)c(=O)cc1[C@@H](NC(C)=O)CC2 [Thiocolchicoside] (20 µM) | 0.996 | 1 | 0.975 | 0.686 | 1.1 (inactive) | 1.01 (inactive) | 1.02 (inactive) | 1.01 (inactive) | 1.02 (inactive) | 1 (inactive) | 0.991 (inactive) | 1.01 (inactive) |
